Data as given in PubChem BioAssay (NCATS).

How the values were obtained:
[1] = qHTS profiling of the MIPE4 collection as inhibitors of Plasmodium falciparum (3D7) proliferation (AID 743344);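 also: scaled between DMSO vehicle wells and 0.29 µM artemisinin as full inhibition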; settings: P. falciparum 3D7 in erythrocytes, SYBR Green DNA fluorescence, 72 h; at 28.5 µM unless noted
Outline: (§1)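 Parasite DNA was quantified by SYBR Green I fluorescence (ex 485, em 535 nm) after overnight lysis in saponin/Triton buffer at room temperature. Cultures at 0.3% parasitemia and 2.5% hematocrit were first exposed to compound for 72 h at 37 C; signals were normalised to artemisinin (0.29 uM) and vehicle wells.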

[2] = qHTS profiling of the MIPE4 collection as inhibitors of Plasmodium falciparum (DD2) proliferation (AID 743345); settings: P. falciparum Dd2 in erythrocytes, SYBR Green DNA, 72 h; at 28.5 µM unless noted
Outline: as §1

[3] = qHTS profiling of the MIPE4 collection as inhibitors of Plasmodium falciparum (DD2) proliferation (Rep 2) (AID 743346); settings: P. falciparum Dd2 in erythrocytes, SYBR Green DNA, 72 h; at 28.5 µM unless noted
Outline: as §1

[4] = qHTS profiling of the MIPE4 collection as inhibitors of Plasmodium falciparum (HB3) proliferation (AID 743347);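 also: plate controls were DMSO vehicle wells for no effect and artemisinin wells for full effect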; settings: P. falciparum HB3 in erythrocytes, SYBR Green DNA, 72 h; at 28.5 µM unless noted
Outline: as §1

[5] = High-throughput drug toxicity screening in the BPDCN cell line Gen2.2 (AID 1224824); settings: Gen2.2 BPDCN cells; at 45.8 µM (top of the series) unless noted;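 also: cells exposed to compounds for 48 h before reading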
Outline: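 Gen2.2 cells, 500 per well in phenol red-free RPMI with 10% FBS, exposed to compounds 48 h at 37 C, 5% CO2; viability by CellTiter-Glo luminescence. Percent activity scaled to DMSO (100%) and 9.2 uM bortezomib final (0%).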

[6] = High-throughput drug toxicity screening in the BPDCN cell line Cal-1 (AID 1224825); settings: Cal-1 BPDCN cell viability, qHTS; at 45.8 µM (top of the series) unless noted
Outline: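 CellTiter-Glo luminescence after 48 h compound exposure; percent activity scaled with DMSO as 100% and bortezomib (9.2 uM final) as 0%. Cal-1 cells seeded at 500/well in RPMI, 10% FBS, no phenol red.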

Structure (SMILES)	parasite growth, % of DMSO control [1] [%]	parasite growth remaining, % of DMSO control (lower = more inhibition) [2] [%]	parasite growth, % of control (lower = inhibition) [3] [%]	growth, % of control [4] [%]	cell viability, % of control (lower = more cytotoxic) [5] [%]	viability (% of control) [6] [%]
CNC(=O)c1ccc(N2C(=S)N(c3cnc(C#N)c(C(F)(F)F)c3)C(=O)C23CCC3)cc1F	41	79.8	39	41.2	7.43	3.32
O=C(Cc1ccc(-c2ccc(OCCN3CCOCC3)cc2)cn1)NCc1ccccc1		20.2	27.1	11.9	49.1	9.81
CN1c2cc(O)c(N=NC(N)=O)cc2CC1S(=O)(=O)O (stereo not given)			19.7		170	126
COc1ccc(C(=O)CC2(O)C(=O)Nc3c(Cl)ccc(Cl)c32)cc1 (stereo not given)	74.3	85.7	75.9	62.1	26.7	11.2
COc1cc(Nc2ncc(F)c(Nc3ccc4c(n3)N(COP(=O)(O)O)C(=O)C(C)(C)O4)n2)cc(OC)c1OC		87.2	22.9	11.1	56.3	10.3
